# Laboratory results as given in PubChem BioAssay (NCATS).
# Results filed as inconclusive are left out. Entries that show only a call come without a potency. Calls of active or inactive are those of the source. Calls follow the shape of the dose curve; as a rule, active = well fitted cell-killing curve with a large enough effect; inconclusive = small, poorly fitted or top-dose-only effect; inactive = flat fitted curve, though single readings scatter.
# Assay: Cell Viability - LYMP2-012 (AID 982);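 also: cellular ATP by luciferase luminescence where a drop means cytotoxicity; cells exposed to compound for one day before reading; nearly all actives have a fitted effect of over 55% in size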
# Details: LYMP2-012 lymphoblastoid cell viability qHTS; series mostly up to 92.2 µM
# Excerpt: NIH Chemical Genomics Center [NCGC]
# NIH Molecular Libraries Screening Centers Network [MLSCN]
# National Institutes of Environmental Health Sciences [NIEHS]
# National Toxicology Program [NTP]
# We have developed a 1536-well cell-based assay for quantitative high throughput screening (qHTS) against a number of cell lines to determine in vitro cytotoxicity of small molecules. This particular assay uses a human lymphoblastoid cell line (LYMP2-012) purchased from Coriell Institute for Medical Research.
# NCGC Assay Protocol Summary:
# The CellTiter-Glo luminescent cell viability assay (Promega) is a homogeneous method to measure the number of viable cells in culture. The end point readout of this assay is based on quantitation of intracellular ATP, an indicator of metabolic activity, using the luciferase reaction. Luciferase catalyzes the oxidation of beetle Luciferin to oxyluciferin and light in the presence of ATP. The luminescent signal is proportional to amount of ATP present.
# Using the CellTiter-Glo luminescent cell viability assay, the amount of cellular ATP was measured in the lymphoblastoid cell line with complete culture medium following compound treatment for 24 hours. The assay was performed in opaque white Kalypsys 1536-well plates. In the screen, tetraoctylammonium bromide was used as positive control. Library compounds were measured for their ability to cause acute toxicity in the cell line, as reflected by a decrease in intracellular ATP levels, in a concentration-dependent manner. […] AC50 values were determined from concentration-response data modeled with the standard Hill equation.
# qHTS protocol for CellTiter Glo lymphoblastoid cellular assay
# [Step] [Parameter] [Value] [Description]
# 1. Reagent; 5 uL; 2500 lymphoblastoid cells/well
# 2. Time; 5 hr; 37 C incubation
# 4. Controls; 23 nL; Tetraoctylammonium bromide 6.4pM to 92 uM
# 5. Time; 24 hr; 37 C incubation
# 6. Reagent; 5 uL; CellTiter Glo reagent
# 7. Time; 30 min; Room Temperature
# 8. Detection; Luminescence; Viewlux plate reader
# Keywords: cell viability, cytotoxicity, lymphoblastoid cell line, luminescence, NTPHTS, NTPHTS_NCGC, NIEHS, DSSTox, MLSMR, MLSCN, NIH Roadmap, qHTS, NCGC
# Potency is read from the fitted curve at half-maximal effect.
row,Structure (SMILES),Potency
1,O=C1OC(O)C(C(Cl)Cl)=C1Cl (configuration not stated),20 µM (active)
2,CCC(C)Nc1ccc(NC(C)CC)cc1 (configuration not stated),3.98 µM (active)
3,c1ccc2c(c1)-c1cccc3c1c-2cc1ccccc13,inactive
4,CNc1ccc(O)cc1,3.98 µM (active)
5,Nc1ccc2cc3ccccc3cc2c1,inactive
6,CCCCCC/C(C=O)=C\c1ccccc1,inactive
7,c1ccc2c(c1)ccc1cc3c(ccc4ccccc43)cc12,inactive
8,Cc1cc(O)c(C(C)(C)C)cc1Sc1cc(C(C)(C)C)c(O)cc1C,39.8 µM (active)
9,Cc1cc(Nc2ccc(O)cc2)ccc1N,39.8 µM (active)
10,CN(C)c1ccc(C2(c3ccc(N(C)C)cc3)OC(=O)c3cc(N(C)C)ccc32)cc1,inactive
11,CC(=O)Nc1ccc(C(=O)CCl)cc1,5.01 µM (active)
12,CN1[C@H]2CC(OC(=O)[C@H](CO)c3ccccc3)C[C@H]1[C@H]1O[C@H]12 (some centres not stated),inactive
13,O=C(OCC(COC(=O)c1ccccc1)(COC(=O)c1ccccc1)COC(=O)c1ccccc1)c1ccccc1,inactive
14,C=CC(=O)OCCOCCOC(=O)C=C,12.6 µM (active)
15,O=Cc1ccc(Cl)c(Cl)c1,inactive
16,O=[N+]([O-])c1cc([N+](=O)[O-])c2ccc(S(=O)(=O)O)cc2c1O,inactive
17,O=C(/C=C/c1ccc(O)c(O)c1)OC1C[C@](O)(C(=O)O)C[C@@H](O)[C@H]1O (some centres not stated),inactive
18,C=C(C)c1ccccc1,inactive
19,O=C=Nc1ccc(Cc2ccc(N=C=O)cc2)cc1,inactive
20,CCCCCCCC[N+](CCCCCCCC)(CCCCCCCC)CCCCCCCC,3.98 µM (active)
21,Oc1ccc2cc(SSc3ccc4cc(O)ccc4c3)ccc2c1,50.1 µM (active)
22,Cc1cccc(O)c1C,inactive
